Data taken from the supplement of paper PMC8007513.
Counter-ions that a name gives are not always drawn. ± gives the standard error. Among all 1,300 compounds or so, about 130 (10%) showed an effect of 50% or more. Many of the other results were omitted from the sample, so strong results are more common in it than they were.

Tested on: Trichoderma virens ATCC 9645
Test: growth yield (OD600) with compound + IPBC relative to untreated control; higher = less growth inhibition
Settings: compound concentration: 100 uM, IPBC concentration: 200 ng/ml
Method in brief: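 For each 96-well plate, 100 μl aliquots were prepared with Trichoderma virens ATCC 9645 spores suspended at 15,000 spores ml^−1 in potato dextrose broth. The spores had been harvested from potato dextrose agar plates after 7 days. Library compounds were present at 100 μM final, some wells also receiving a biocide at 200 ng ml^−1, and plates were grown at 30 °C with OD600 read on a BioTek EL800 at 40 h and 72 h. Reported growth, relative to the control lacking both agents, is the mean of duplicate screens.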

| Structure (SMILES) | growth yield (40 h) | growth yield (72 h) |
| --- | --- | --- |
| COC(=O)C1=C(C#N)NC(C)=C(C(=O)OC(C)C)C1c1cccc([N+](=O)[O-])c1 (stereo not drawn) [Nilvadipine] + CCCCNC(=O)OCC#CI [3-iodo-2-propynyl butylcarbamate (IPBC)] | 107.2 ± 0.16% | 102 ± 2.5% |
| NC[C@H]1O[C@H](O[C@H]2[C@H](O[C@@H]3O[C@H](CO)[C@@H](O)[C@H]3O)[C@@H](O)[C@H](N)C[C@@H]2N)[C@H](N)[C@@H](O)[C@@H]1O [Ribostamycin sulfate salt] + CCCCNC(=O)OCC#CI [3-iodo-2-propynyl butylcarbamate (IPBC)] | 91.5 ± 6.3% | 96.1 ± 3.4% |
| CC(C)(C)NC[C@H](O)COc1cccc2c1CCCC2=O [(-) -Levobunolol hydrochloride] + CCCCNC(=O)OCC#CI [3-iodo-2-propynyl butylcarbamate (IPBC)] | 97.8 ± 16% | 99.2 ± 11% |
| CC(C)NCC(O)COc1ccc(CCOCC2CC2)cc1 (stereo not drawn) [Betaxolol hydrochloride] + CCCCNC(=O)OCC#CI [3-iodo-2-propynyl butylcarbamate (IPBC)] | 90.2 ± 11% | 99.4 ± 4.2% |
| CC(=O)Oc1ccccc1C(=O)Oc1ccccc1C(=O)O [Acetylsalicylsalicylic acid] + CCCCNC(=O)OCC#CI [3-iodo-2-propynyl butylcarbamate (IPBC)] | 85 ± 1.8% | 89.7 ± 2.2% |
| CN(c1nccc(=O)[nH]1)C1CCN(c2nc3ccccc3n2Cc2ccc(F)cc2)CC1 [Mizolastine] + CCCCNC(=O)OCC#CI [3-iodo-2-propynyl butylcarbamate (IPBC)] | 70.2 ± 3.2% | 88.1 ± 4.8% |
| Cc1ccc(C(=O)c2cc(O)c(O)c([N+](=O)[O-])c2)cc1 [Tolcapone] + CCCCNC(=O)OCC#CI [3-iodo-2-propynyl butylcarbamate (IPBC)] | 47.5 ± 3.3% | 56 ± 2.7% |
| COc1ccc(CCN2CCC(Nc3nc4ccccc4n3Cc3ccc(F)cc3)CC2)cc1 [Astemizole] + CCCCNC(=O)OCC#CI [3-iodo-2-propynyl butylcarbamate (IPBC)] | 5.08% | 4.3 ± 0.32% |
| Cn1c(=O)c2c(ncn2CC(=O)O)n(C)c1=O [Acefylline] + CCCCNC(=O)OCC#CI [3-iodo-2-propynyl butylcarbamate (IPBC)] | 90.1 ± 2.1% | 91.1 ± 2% |
| C[C@@H](CN1CC(=O)NC(=O)C1)N1CC(=O)NC(=O)C1 [Dexrazoxane hydrochloride] + CCCCNC(=O)OCC#CI [3-iodo-2-propynyl butylcarbamate (IPBC)] | 109.4 ± 0.48% | 106 ± 4.2% |
| CCN(CC)C(=O)/C(C#N)=C/c1cc(O)c(O)c([N+](=O)[O-])c1 [Entacapone] + CCCCNC(=O)OCC#CI [3-iodo-2-propynyl butylcarbamate (IPBC)] | 88 ± 0.64% | 80.4 ± 1.4% |
| Cc1cc(O)c(C(=O)N[C@@H](C(=O)N[C@@H]2C(=O)N3C(C(=O)O)=C(CSc4nnnn4C)CS[C@H]23)c2ccc(O)cc2)cn1 [Cefpiramide] + CCCCNC(=O)OCC#CI [3-iodo-2-propynyl butylcarbamate (IPBC)] | 89.4 ± 2.7% | 90.9 ± 1.4% |
| c1ccc(C2CN3CCSC3=N2)cc1 (stereo not drawn) [Tetramisole hydrochloride] + CCCCNC(=O)OCC#CI [3-iodo-2-propynyl butylcarbamate (IPBC)] | 87.8 ± 9.1% | 93.1 ± 4.8% |
| Fc1ccc([C@@H]2CCNC[C@H]2COc2ccc3c(c2)OCO3)cc1 [Paroxetine Hydrochloride] + CCCCNC(=O)OCC#CI [3-iodo-2-propynyl butylcarbamate (IPBC)] | 68 ± 4.8% | 92.5 ± 2.5% |
| Clc1ccc(Cn2c(CN3CCCC3)nc3ccccc32)cc1 [Clemizole hydrochloride] + CCCCNC(=O)OCC#CI [3-iodo-2-propynyl butylcarbamate (IPBC)] | 73.5 ± 1.4% | 98.5 ± 1.4% |
| O=C(c1ccc(F)cc1)C1CCN(CCn2c(=O)[nH]c3ccccc3c2=O)CC1 [Ketanserin tartrate hydrate] + CCCCNC(=O)OCC#CI [3-iodo-2-propynyl butylcarbamate (IPBC)] | 98.5 ± 8.3% | 101 ± 3.2% |
| O=C1CN(/N=C/c2ccc(-c3ccc([N+](=O)[O-])cc3)o2)C(=O)N1 [Dantrolene sodium salt] + CCCCNC(=O)OCC#CI [3-iodo-2-propynyl butylcarbamate (IPBC)] | 103 ± 3.8% | 104 ± 3.1% |
| Cc1cccn2c(=O)c(-c3nnn[nH]3)cnc12 [Pemirolast potassium] + CCCCNC(=O)OCC#CI [3-iodo-2-propynyl butylcarbamate (IPBC)] | 72.7 ± 1.9% | 84.4 ± 2% |
| CCn1cc(C(=O)O)c(=O)c2cnc(N3CCNCC3)nc21 [Pipemidic acid] + CCCCNC(=O)OCC#CI [3-iodo-2-propynyl butylcarbamate (IPBC)] | 85.1 ± 3.2% | 90.1 ± 3% |
| Cc1nc2n(c(=O)c1CCN1CCC(c3noc4cc(F)ccc34)CC1)CCCC2O (stereo not drawn) [Paliperidone] + CCCCNC(=O)OCC#CI [3-iodo-2-propynyl butylcarbamate (IPBC)] | 82.28 ± 0.32% | 90.09 ± 0.32% |

| Structure (SMILES) | growth yield (40 h) | growth yield (72 h) |
| --- | --- | --- |
| COc1cc(C)nc(-n2nc(C)cc2OC)n1 [Epirizole] + CCCCNC(=O)OCC#CI [3-iodo-2-propynyl butylcarbamate (IPBC)] | 92.3 ± 7.5% | 101 ± 6.2% |
| CCOC(=O)OC(C)OC(=O)[C@@H]1N2C(=O)[C@@H](NC(=O)[C@H](N)c3ccccc3)[C@H]2SC1(C)C (stereo partly drawn) [Bacampicillin hydrochloride] + CCCCNC(=O)OCC#CI [3-iodo-2-propynyl butylcarbamate (IPBC)] | 89.1 ± 7.5% | 92.3 ± 3.8% |
| NCC(CC(=O)O)c1ccc(Cl)cc1 (racemic) [Baclofen (R,S)] + CCCCNC(=O)OCC#CI [3-iodo-2-propynyl butylcarbamate (IPBC)] | 96.1 ± 4% | 96.8 ± 3.2% |
| CCN(CC)CC#CCOC(=O)C(O)(c1ccccc1)C1CCCCC1 (stereo not drawn) [Oxybutynin chloride] + CCCCNC(=O)OCC#CI [3-iodo-2-propynyl butylcarbamate (IPBC)] | 74.18 ± 0.16% | 88.52 ± 0.63% |
| O=C(Oc1cccc2cccnc12)c1ccccc1 [Benzoxiquine] + CCCCNC(=O)OCC#CI [3-iodo-2-propynyl butylcarbamate (IPBC)] | 36.4 ± 0.48% | 65.5 ± 0.73% |
| CC(C)Cc1ccc([C@H](C)C(=O)O)cc1 [S-(+)-ibuprofen] + CCCCNC(=O)OCC#CI [3-iodo-2-propynyl butylcarbamate (IPBC)] | 70.68 ± 0.16% | 96.7 ± 1.7% |
| CCNC(=O)CCC/C=C\C[C@@H]1[C@@H](/C=C/[C@@H](O)CCc2ccccc2)[C@H](O)C[C@@H]1O [Bimatoprost] + CCCCNC(=O)OCC#CI [3-iodo-2-propynyl butylcarbamate (IPBC)] | 94.5 ± 5.6% | 95.4 ± 4.2% |
| CCn1cc(C(=O)O)c(=O)c2cnc(N3CCCC3)nc21 [Piromidic acid] + CCCCNC(=O)OCC#CI [3-iodo-2-propynyl butylcarbamate (IPBC)] | 99.9 ± 14% | 99.5 ± 5.3% |
| COc1ccc(C(CN(C)C)C2(O)CCCCC2)cc1 (stereo not drawn) [Venlafaxine] + CCCCNC(=O)OCC#CI [3-iodo-2-propynyl butylcarbamate (IPBC)] | 85.6 ± 4.3% | 89 ± 3% |
| Nc1c(Br)cc(Br)cc1CN[C@H]1CC[C@H](O)CC1 [Ambroxol hydrochloride] + CCCCNC(=O)OCC#CI [3-iodo-2-propynyl butylcarbamate (IPBC)] | 73.2 ± 2.1% | 88.9 ± 2.5% |
| C=C[C@H]1CN2CC[C@H]1C[C@@H]2[C@@H](O)c1ccnc2ccc(OC)cc12 [Quinidine hydrochloride monohydrate] + CCCCNC(=O)OCC#CI [3-iodo-2-propynyl butylcarbamate (IPBC)] | 77.7 ± 7.5% | 89.8 ± 6.3% |
| C/C(=C(\CCOP(=O)(O)O)SC(=O)c1ccccc1)N(C=O)Cc1cnc(C)nc1N [Benfotiamine] + CCCCNC(=O)OCC#CI [3-iodo-2-propynyl butylcarbamate (IPBC)] | 89.6 ± 4.1% | 90.3 ± 3.7% |
| O=C(O)c1cccnc1 [Niacin] + CCCCNC(=O)OCC#CI [3-iodo-2-propynyl butylcarbamate (IPBC)] | 105 ± 1.9% | 102.8 ± 0.84% |
| CC(C(=O)O)c1ccc(C(=O)c2cccs2)cc1 (stereo not drawn) [Suprofen] + CCCCNC(=O)OCC#CI [3-iodo-2-propynyl butylcarbamate (IPBC)] | 86.6 ± 14% | 89.1 ± 8.6% |
| CCCCC(CC)CNC(=N)NC(=N)NCCCCCCNC(=N)NC(=N)NCC(CC)CCCC (stereo not drawn) [Alexidine dihydrochloride] + CCCCNC(=O)OCC#CI [3-iodo-2-propynyl butylcarbamate (IPBC)] | 2.5415 ± 3.6e-15% | 2.94 ± 0.21% |
| O=C(O)CNC(=O)C(CS)Cc1ccccc1 (stereo not drawn) [Thiorphan] + CCCCNC(=O)OCC#CI [3-iodo-2-propynyl butylcarbamate (IPBC)] | 88.16 ± 0.48% | 90% |
| CCn1cc(C(=O)O)c(=O)c2ccc(C)nc21 [Nalidixic acid sodium salt] + CCCCNC(=O)OCC#CI [3-iodo-2-propynyl butylcarbamate (IPBC)] | 49.2 ± 1.6% | 100 ± 2.1% |
| CC(C(=O)O)c1ccc2c(c1)[nH]c1ccc(Cl)cc12 (stereo not drawn) [Carprofen] + CCCCNC(=O)OCC#CI [3-iodo-2-propynyl butylcarbamate (IPBC)] | 33.2 ± 0.16% | 68.3 ± 1.1% |
| CN(C)C/C=C(/c1ccc(Br)cc1)c1cccnc1 [Zimelidine dihydrochloride monohydrate] + CCCCNC(=O)OCC#CI [3-iodo-2-propynyl butylcarbamate (IPBC)] | 77.8 ± 0.95% | 93.5 ± 2.1% |
